# In the library only some 3.7% were active in any assay of this set; here they are far more common.
# Mtb FBA inh: Mtb FBA enzyme inhibitors, primary screen, biochemical, fluorescence, strain H37Rv. Fructose-bisphosphate aldolase (Mycobacterium tuberculosis (strain ATCC 25618 / H37Rv)), …. purified M. tuberculosis FBA, fluorescence read-out. inhibition, % at 1 µM. actives 2.3% (n = 360,000);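 note: 0% = vehicle and 100% = reference inhibitor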
# Mtb bLac sens: beta-lactam sensitization of Mtb H37Rv, H37Rv. M. tuberculosis H37Rv growth with meropenem, percent inhibition. inhibition, % at 25 µM. actives 0.27% (n = 330,000); call rule not given here;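 note: growth measured after seven days incubation then overnight dye step; 0% = bacteria only wells and 100% = bacteria with antibiotic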
# GDH-TPI counter-1: GDH-TPI coupling enzyme inhibitors, primary screen, artefact control for M. tuberculosis FBA inhibitor project, biochemical, absorbance, full deck; actives 1.2% (n = 360,000); inhibition, % at 4.8 µM; GDH-TPI coupled enzyme counterscreen, NADH absorbance; AID 588335, 2011; in the data active = inhibition above about 30%;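 note: 0% = DMSO wells and 100% = wells lacking the enzyme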
# Rv3671c inh: Rv3671c serine protease inhibitors, primary screen, biochemical, fluorescence polarization, M. tuberculosis H37Rv | P9WHR9 | inhibition, % at 5.96 µM | actives 0.048% (n = 320,000); in the data active = inhibition above about 38%;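 note: extracellular domain of Rv3671c used as enzyme; 0% = enzyme with DMSO and 100% = no enzyme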
# Mtb UGM inh: M. tuberculosis UGM enzyme inhibitors, primary screen, biochemical, fluorescence polarization, single point; actives 0.06% (n = 320,000); inhibition, % at 10 µM; purified UGM, fluorescence polarization probe displacement; in the data active = inhibition above about 10%, passing the limit was not always enough
# Target sequence (P9WIQ1 whole entry, looked up): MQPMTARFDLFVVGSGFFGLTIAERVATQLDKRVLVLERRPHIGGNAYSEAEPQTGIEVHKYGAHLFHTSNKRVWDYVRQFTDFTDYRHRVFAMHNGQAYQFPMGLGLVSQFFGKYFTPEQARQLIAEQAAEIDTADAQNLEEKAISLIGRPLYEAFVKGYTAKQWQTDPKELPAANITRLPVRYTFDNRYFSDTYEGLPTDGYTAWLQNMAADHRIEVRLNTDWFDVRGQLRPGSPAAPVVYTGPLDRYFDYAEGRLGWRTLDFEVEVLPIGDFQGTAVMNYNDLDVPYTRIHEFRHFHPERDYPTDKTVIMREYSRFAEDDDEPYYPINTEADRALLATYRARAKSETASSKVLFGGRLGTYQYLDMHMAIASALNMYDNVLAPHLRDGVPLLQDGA
# FadD28 FP inh: inhibitors of FadD28 bisubstrate probe binding, primary screen, biochemical, fluorescence polarization, single point | actives 0.22% (n = 360,000) | inhibition, % at 12.5 µM; in the data active = inhibition above about 8.5%, passing the limit was not always enough
# Mtb FBA confirm: M. tuberculosis aldolase blockers, biochemical, fluorescence, strain H37Rv, confirmation; shares compounds with Mtb FBA inh; purified M. tuberculosis FBA, fluorescence read-out; inhibition, % at 1 µM; actives 78% (n = 5,600); AID 651616, 2012;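 note: 0% = vehicle wells and 100% = reference inhibitor wells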
# GDH-TPI counter-2: GDH-TPI coupling enzyme inhibitors, artefact control for M. tuberculosis FBA inhibitor project, biochemical, fluorescence, high throughput; inhibition, % at 1 µM; AID 652141, 2013; shares compounds with Mtb FBA inh; GDH-TPI coupled enzyme counterscreen; actives 81% (n = 5,600); in the data active = inhibition above about 10%
# * hit, by the source's call; u = inconclusive; x = no result shown; + = active, no number. Cut-off read from the data, not from the text of the source, unless noted: active = inhibition above about 27%; inactive = the rest.
SMILES,Mtb FBA inh,Mtb bLac sens,GDH-TPI counter-1,Rv3671c inh,Mtb UGM inh,FadD28 FP inh,Mtb FBA confirm,GDH-TPI counter-2
CN(Cc1cnn(-c2ccc(F)cc2)c1)C(=O)[C@H]1O[C@@H](n2cnc3c(N)ncnc32)[C@H](O)[C@@H]1O,0,x,x,x,x,1,x,x
CCc1nn2cc(-c3ccccc3)nc2s1,-4,2,4,8,1,1,x,x
COc1ccc(-c2ccc(C(=O)NCC3CC3)c3occc23)c(C)c1,57*,x,-1,x,x,-15,46*,33*
CC1=C[C@@H]2c3cccc4[nH]cc(c34)C[C@H]2N(C)C1,82*,-6,1,3,5,1,52*,49*
COCCCNc1ccn2nc(-c3cccc(Cl)c3)cc2n1,35*,x,0,x,x,-1,9,-2
CC1=CC(c2ccccc2)n2nc(NS(=O)(=O)c3ccc(C)cc3)nc2N1 (stereo unspecified),49*,-1,14,-4,0,-1,22,15*
CN(C(=O)COC(=O)COc1ccc2ccccc2c1)c1ccccc1,-2,x,8,x,x,-1,x,x
N#Cc1c(N)nc2c(c1-c1ccncc1)CCCCC2,-1,u,17,2,-2,-1,x,x
N#Cc1c(C(F)(F)F)cc(-c2ccccc2)nc1SCCN1CCOCC1,47*,6,1,-9,-1,-5,-2,-5
Cc1ccc2[nH]c3c(NCCCN4CCCC4=O)ncnc3c2c1,39*,0,6,8,0,2,26,27*
CCCNS(=O)(=O)c1cccc(C(=O)OCc2cc(=O)oc3cc(OC)ccc23)c1,38*,2,11,-23,-1,-1,76*,59*
CCN(CC)C(=O)c1cccc(-c2csc(C(O)c3ccc(F)cc3)n2)c1 (stereo unspecified),-2,x,10,x,x,0,x,x
CN1CCN(Cc2cc(=O)oc3cc4c(cc23)CCC4)CC1,2,u,13,-8,-2,-4,x,x
CC(=O)Oc1ccc(C2C3=C(CC(C)(C)CC3=O)Nc3cc4c(cc32)OCCO4)cc1 (stereo unspecified),47*,0,43*,4,1,-3,72*,63*
Cc1cc(C)c(OCCCNC2CCCC2)c(Br)c1,67*,-8,6,-5,1,-1,+,+
O=C(NC1CC1)c1ccc2nc([C@@H]3O[C@H](CO)[C@H](O)[C@H](O)[C@H]3O)[nH]c2c1,-1,x,7,x,x,-2,x,x
C#CCN(C[C@H]1[C@H](OC(=O)NCc2ccc(OC)c(OC)c2)[C@H](OC(=O)NCc2ccc(OC)c(OC)c2)C[C@@H](C(=O)OC)[C@H]1C(=O)OC)S(=O)(=O)c1ccc(C)cc1,1,x,-1,x,x,-2,x,x
COc1ccc(-c2cn3cccnc3n2)cc1NC(=O)CC(C)C,20,-1,23,6,0,-1,x,x
C[C@@H]1CN([C@@H](C)CO)C(=O)c2cc(NC(=O)C3CCCCC3)ccc2O[C@@H](C)CCCCO[C@@H]1CN(C)C(=O)CCCN(C)C,1,x,-1,x,x,-2,x,x
CCC(CO)Nc1ccn2nc(-c3cccc(Cl)c3)cc2n1 (stereo unspecified),31*,x,7,x,x,-3,28*,21*
CCOc1ccc2oc(-c3ccccc3)c(C(N)=O)c2c1,69*,8,3,-13,1,-1,+,199*
CCOc1ccc(NC(=O)c2ccc3c(c2)S(=O)(=O)N=C2CCCCCN23)cc1,5,x,4,x,x,0,x,x
Cc1ccc(-c2nc3ccccc3nc2Cl)cc1,1,6,2,-9,5,-5,x,x
CCCCn1c(=O)nc2n(-c3ccccc3C)c3ccccc3cc-2c1=O,61*,7,7,3,-2,-2,+,+
O=C(NCCc1cn2ccccc2n1)C1CCCCC1,27*,6,4,11,-1,1,109*,80*
SMILES,Mtb FBA inh,Mtb bLac sens,GDH-TPI counter-1,Rv3671c inh,Mtb UGM inh,FadD28 FP inh,Mtb FBA confirm,GDH-TPI counter-2
Cc1cccn2c(=O)c3cc(C(N)=S)c(=N)n(CCCN4CCOCC4)c3nc12,57*,-3,-1,-1,1,-3,56*,55*
COc1ccc(CCNC(=O)COc2ccc(S(=O)(=O)N3CCOCC3)cc2C)cc1,105*,7,0,-2,-2,-1,126*,104*
CCN(CC)C(=O)[C@H]1C[C@H](CC(=O)NCC23CC4CC(CC(C4)C2)C3)C(=O)N2CCc3c([nH]c4cc(-c5ccco5)ccc34)[C@]12C,-1,x,-2,x,x,1,x,x
O=C(Nc1cccc(Cl)c1)c1csc([C@@H]2O[C@H](CO)[C@H](O)[C@H](O)[C@H]2O)n1,0,x,1,x,x,-1,x,x
O=S(=O)(c1ccc(F)c(F)c1)N1CCCCCCC1,1,x,-1,x,x,-1,x,x
CC1(C)Oc2ccc3ccc(=O)oc3c2[C@@H](O)[C@H]1O,69*,-5,17,5,1,1,64*,66*
COC(=O)Nc1nncs1,50*,-4,12,4,-1,-2,145*,130*
O=C(Nc1cc(-c2ccccc2)nn1-c1ccccc1)c1ccccc1F,-2,-4,5,-9,4,1,x,x
CCCCCC(=O)Nc1cccc(-c2nc3ncccc3o2)c1,41*,-1,8,-4,0,-3,72*,61*
COc1cc(C(=O)NCCCNc2nc3cc(C)c(C)cc3cc2C#N)cc(OC)c1OC,52*,5,5,-3,-3,0,75*,62*
COc1ccc2c(=O)c(-c3ccccc3C)c(C)oc2c1,-2,2,-3,1,3,-5,x,x
CC(C)=CCOc1ccc2c(C)c(CC(=O)N3C[C@H]4C[C@@H](C3)c3cccc(=O)n3C4)c(=O)oc2c1C,107*,-5,19,2,0,-1,183*,129*
NC(=S)N/N=C/c1ccc2ccccc2c1,-4,x,22,-4,2,-4,x,x
CCCCC(O)(c1ccc(F)cc1)C(CN1CCOCC1)c1ccc(Cl)cc1 (stereo unspecified),1,57,-6,-9,0,-4,x,x
COc1ccc(CN(C)CCCn2cnc3c(SC)ncnc32)cc1OC,-1,x,0,x,x,0,x,x
O=C1NC(c2ccc(Cl)cc2)Nc2ccccc21 (stereo unspecified),8,2,-4,5,-2,2,x,x
O=C(COC(=O)C1COc2ccccc2O1)c1ccc(F)cc1 (stereo unspecified),2,x,4,x,x,0,x,x

# Bioassay records as filed in PubChem.
